{
  "source": "PubChem BioAssay AID1159580",
  "about": "(chemical genetic matrix, 2015)",
  "assay": "chemical genetic growth profiling, strain panel (AID 1159580);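 note: tested at 20 µM; growth read once vehicle control cultures reached saturation at 30 °C; 1 = growth at the plate median or of vehicle wells; lower values mean less growth of the strain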",
  "settings": "growth OD",
  "note": "The campaign covered roughly 5,500 compounds. About 2,000 (36%) were called active. Roughly 18% stayed inconclusive and do not appear here. The list shows a part of the results. A number with no mark means an inactive call. Cut-off read from the data, not from the text of the source: active = normalized growth mostly below about 0.91 (no sharp cut-off); inconclusive = no clear call, values can overlap the other calls; inactive = mostly above about 0.92.",
  "data": [
    {"smiles": "CCOP(=S)(OCC)Oc1nc(Cl)c(Cl)cc1Cl", "values": [
      {"measurement": "normalized growth", "setting": "S. cerevisiae deletion strains, locus YJR075W, strain HOC1, active compounds read low", "result": 0.999},
      {"measurement": "normalized growth", "setting": "S. cerevisiae deletion strains, locus YKL009W, strain mrt4, active compounds read low", "result": 1},
      {"measurement": "normalized growth", "setting": "S. cerevisiae deletion strains, locus YKL068W, active compounds read low", "result": 0.99},
      {"measurement": "normalized growth", "setting": "S. cerevisiae deletion strains, locus YKL085W, strain MDH1 (second series), active compounds read low", "result": 0.996},
      {"measurement": "normalized growth", "setting": "S. cerevisiae deletion strains, locus YKL085W, strain MDH1, active compounds read low", "result": 0.996},
      {"measurement": "normalized growth", "setting": "S. cerevisiae deletion strains, locus YKL160W, strain elf1, active compounds read low", "result": 0.974},
      {"measurement": "normalized growth", "setting": "S. cerevisiae deletion strains, locus YKL190W, strain CNB1, active compounds read low", "result": 0.996},
      {"measurement": "normalized growth", "setting": "S. cerevisiae deletion strains, locus YKR001C, strain vps1, active compounds read low", "result": 0.937},
      {"measurement": "normalized growth", "setting": "S. cerevisiae deletion strains, locus YKR026C, strain gcn3, active compounds read low", "result": 0.957},
      {"measurement": "normalized growth", "setting": "S. cerevisiae deletion strains, locus YKR091W, strain srl3, active compounds read low", "result": 0.948},
      {"measurement": "normalized growth", "setting": "S. cerevisiae deletion strains, locus YLL001W, strain dnm1, active compounds read low", "result": 0.927},
      {"measurement": "normalized growth", "setting": "S. cerevisiae deletion strains, locus YLL026W, active compounds read low", "result": 0.982},
      {"measurement": "normalized growth", "setting": "S. cerevisiae deletion strains, locus YLL041C, strain sdh2, active compounds read low", "result": 0.954},
      {"measurement": "normalized growth", "setting": "S. cerevisiae deletion strains, locus YLR027C, strain aat2, active compounds read low", "result": 0.967},
      {"measurement": "normalized growth", "setting": "S. cerevisiae deletion strains, locus YLR039C, strain RIC1, active compounds read low", "result": 0.898},
      {"measurement": "normalized growth", "setting": "S. cerevisiae deletion strains, locus YLR058C, strain SHM2, active compounds read low", "result": 0.998},
      {"measurement": "normalized growth", "setting": "S. cerevisiae deletion strains, locus YLR102C, strain apc9, active compounds read low", "result": 0.986},
      {"measurement": "normalized growth", "setting": "S. cerevisiae deletion strains, locus YLR221C, strain rsa3, active compounds read low", "result": "0.852 (active)"},
      {"measurement": "normalized growth", "setting": "S. cerevisiae deletion strains, locus YLR258W, strain gsy2, active compounds read low", "result": 0.965},
      {"measurement": "normalized growth", "setting": "S. cerevisiae deletion strains, locus YLR262C, strain YPT6 (second series), active compounds read low", "result": "0.724 (active)"},
      {"measurement": "normalized growth", "setting": "S. cerevisiae deletion strains, locus YLR262C, strain YPT6, active compounds read low", "result": 0.945},
      {"measurement": "normalized growth", "setting": "S. cerevisiae deletion strains, locus YLR268W, strain sec22, active compounds read low", "result": 0.986},
      {"measurement": "normalized growth", "setting": "S. cerevisiae deletion strains, locus YLR320W, strain mms22, active compounds read low", "result": "0.828 (active)"},
      {"measurement": "normalized growth", "setting": "S. cerevisiae deletion strains, locus YLR330W, strain CHS5, active compounds read low", "result": 1},
      {"measurement": "normalized growth", "setting": "S. cerevisiae deletion strains, locus YLR342W, strain FKS1 (second series), active compounds read low", "result": 1.05},
      {"measurement": "normalized growth", "setting": "S. cerevisiae deletion strains, locus YLR342W, strain FKS1, active compounds read low", "result": 0.945},
      {"measurement": "normalized growth", "setting": "S. cerevisiae deletion strains, locus YLR357W, strain rsc2, active compounds read low", "result": 0.932},
      {"measurement": "normalized growth", "setting": "S. cerevisiae deletion strains, locus YLR370C, strain arc18, active compounds read low", "result": 0.981},
      {"measurement": "normalized growth", "setting": "S. cerevisiae deletion strains, locus YLR371W, strain rom2, active compounds read low", "result": 0.999},
      {"measurement": "normalized growth", "setting": "S. cerevisiae deletion strains, locus YLR384C, strain iki3, active compounds read low", "result": 0.989},
      {"measurement": "normalized growth", "setting": "S. cerevisiae deletion strains, locus YLR418C, strain cdc73, active compounds read low", "result": 0.938},
      {"measurement": "normalized growth", "setting": "S. cerevisiae deletion strains, locus YML016C, strain PPZ1, active compounds read low", "result": 1},
      {"measurement": "normalized growth", "setting": "S. cerevisiae deletion strains, locus YML032C, strain rad52, active compounds read low", "result": 0.979},
      {"measurement": "normalized growth", "setting": "S. cerevisiae deletion strains, locus YML120C, strain ndi1, active compounds read low", "result": 0.946},
      {"measurement": "normalized growth", "setting": "S. cerevisiae deletion strains, locus YML124C, strain tub3, active compounds read low", "result": 0.99},
      {"measurement": "normalized growth", "setting": "S. cerevisiae deletion strains, locus YMR058W, strain fet3, active compounds read low", "result": 0.921},
      {"measurement": "normalized growth", "setting": "S. cerevisiae deletion strains, locus YMR078C, strain ctf18, active compounds read low", "result": 0.984},
      {"measurement": "normalized growth", "setting": "S. cerevisiae deletion strains, locus YMR125W, strain sto1, active compounds read low", "result": 0.97},
      {"measurement": "normalized growth", "setting": "S. cerevisiae deletion strains, locus YMR129W, active compounds read low", "result": 0.953},
      {"measurement": "normalized growth", "setting": "S. cerevisiae deletion strains, locus YMR205C, strain PFK2, active compounds read low", "result": "0.842 (active)"},
      {"measurement": "normalized growth", "setting": "S. cerevisiae deletion strains, locus YMR223W, strain ubp8, active compounds read low", "result": 0.988},
      {"measurement": "normalized growth", "setting": "S. cerevisiae deletion strains, locus YMR231W, strain pep5, active compounds read low", "result": 0.968},
      {"measurement": "normalized growth", "setting": "S. cerevisiae deletion strains, locus YMR263W, strain SAP30, active compounds read low", "result": 1.04},
      {"measurement": "normalized growth", "setting": "S. cerevisiae deletion strains, locus YMR307W, strain GAS1, active compounds read low", "result": 0.873},
      {"measurement": "normalized growth", "setting": "S. cerevisiae deletion strains, locus YNL067W, strain RPL9B, active compounds read low", "result": 1},
      {"measurement": "normalized growth", "setting": "S. cerevisiae deletion strains, locus YNL071W, strain lat1, active compounds read low", "result": "0.526 (active)"},
      {"measurement": "normalized growth", "setting": "S. cerevisiae deletion strains, locus YNL128W, strain TEP1, active compounds read low", "result": 1.01},
      {"measurement": "normalized growth", "setting": "S. cerevisiae deletion strains, locus YNL153C, strain GIM3, active compounds read low", "result": 1.01},
      {"measurement": "normalized growth", "setting": "S. cerevisiae deletion strains, locus YNL209W, strain ssb2, active compounds read low", "result": 0.995},
      {"measurement": "normalized growth", "setting": "S. cerevisiae deletion strains, locus YNL233W, strain BNI4, active compounds read low", "result": 0.993},
      {"measurement": "normalized growth", "setting": "S. cerevisiae deletion strains, locus YNL248C, strain rpa49, active compounds read low", "result": 0.93},
      {"measurement": "normalized growth", "setting": "S. cerevisiae deletion strains, locus YNL250W, strain rad50, active compounds read low", "result": 0.974},
      {"measurement": "normalized growth", "setting": "S. cerevisiae deletion strains, locus YNL271C, strain bni1, active compounds read low", "result": 0.996},
      {"measurement": "normalized growth", "setting": "S. cerevisiae deletion strains, locus YNL298W, strain CLA4, active compounds read low", "result": 0.983},
      {"measurement": "normalized growth", "setting": "S. cerevisiae deletion strains, locus YNL307C, strain MCK1, active compounds read low", "result": 0.932},
      {"measurement": "normalized growth", "setting": "S. cerevisiae deletion strains, locus YNL322C, strain KRE1 (second series), active compounds read low", "result": 0.943},
      {"measurement": "normalized growth", "setting": "S. cerevisiae deletion strains, locus YNL322C, strain KRE1, active compounds read low", "result": 0.998},
      {"measurement": "normalized growth", "setting": "S. cerevisiae deletion strains, locus YNR049C, strain mso1, active compounds read low", "result": 0.959},
      {"measurement": "normalized growth", "setting": "S. cerevisiae deletion strains, locus YNR052C, strain pop2, active compounds read low", "result": 0.994},
      {"measurement": "normalized growth", "setting": "S. cerevisiae deletion strains, locus YOL006C, strain TOP1, active compounds read low", "result": 0.861},
      {"measurement": "normalized growth", "setting": "S. cerevisiae deletion strains, locus YOL012C, strain htz1", "result": 0.789},
      {"measurement": "normalized growth", "setting": "S. cerevisiae deletion strains, locus YOL147C, strain pex11, active compounds read low", "result": 0.977},
      {"measurement": "normalized growth", "setting": "S. cerevisiae deletion strains, locus YOR001W, strain rrp6, active compounds read low", "result": 0.986},
      {"measurement": "normalized growth", "setting": "S. cerevisiae deletion strains, locus YOR061W, strain CKA2, active compounds read low", "result": 0.998},
      {"measurement": "normalized growth", "setting": "S. cerevisiae deletion strains, locus YOR069W, strain VPS5, active compounds read low", "result": 0.997},
      {"measurement": "normalized growth", "setting": "S. cerevisiae deletion strains, locus YOR070C, strain gyp1, active compounds read low", "result": 0.982},
      {"measurement": "normalized growth", "setting": "S. cerevisiae deletion strains, locus YOR080W, strain dia2, active compounds read low", "result": 1},
      {"measurement": "normalized growth", "setting": "S. cerevisiae deletion strains, locus YOR083W, strain WHI5, active compounds read low", "result": 0.923},
      {"measurement": "normalized growth", "setting": "S. cerevisiae deletion strains, locus YOR106W, strain vam3, active compounds read low", "result": "0.844 (active)"},
      {"measurement": "normalized growth", "setting": "S. cerevisiae deletion strains, locus YOR136W, strain idh2, active compounds read low", "result": 0.992},
      {"measurement": "normalized growth", "setting": "S. cerevisiae deletion strains, locus YOR144C, strain elg1, active compounds read low", "result": 0.987},
      {"measurement": "normalized growth", "setting": "S. cerevisiae deletion strains, locus YOR184W, strain ser1, active compounds read low", "result": 0.99},
      {"measurement": "normalized growth", "setting": "S. cerevisiae deletion strains, locus YOR265W, strain rbl2, active compounds read low", "result": 0.976},
      {"measurement": "normalized growth", "setting": "S. cerevisiae deletion strains, locus YOR270C, strain vph1, active compounds read low", "result": "0.441 (active)"},
      {"measurement": "normalized growth", "setting": "S. cerevisiae deletion strains, locus YOR290C, strain snf2, active compounds read low", "result": 0.941},
      {"measurement": "normalized growth", "setting": "S. cerevisiae deletion strains, locus YOR316C, strain cot1, active compounds read low", "result": 0.991},
      {"measurement": "normalized growth", "setting": "S. cerevisiae deletion strains, locus YPL051W, strain arl3, active compounds read low", "result": 0.974},
      {"measurement": "normalized growth", "setting": "S. cerevisiae deletion strains, locus YPL055C, strain LGE1, active compounds read low", "result": 1.04},
      {"measurement": "normalized growth", "setting": "S. cerevisiae deletion strains, locus YPL078C, strain atp4, active compounds read low", "result": 0.97},
      {"measurement": "normalized growth", "setting": "S. cerevisiae deletion strains, locus YPL106C, strain sse1, active compounds read low", "result": 0.933},
      {"measurement": "normalized growth", "setting": "S. cerevisiae deletion strains, locus YPL240C, strain hsp82, active compounds read low", "result": 0.979},
      {"measurement": "normalized growth", "setting": "S. cerevisiae deletion strains, locus YPL241C, strain CIN2, active compounds read low", "result": 1},
      {"measurement": "normalized growth", "setting": "S. cerevisiae deletion strains, locus YPR119W, strain clb2, active compounds read low", "result": 0.974},
      {"measurement": "normalized growth", "setting": "S. cerevisiae deletion strains, locus YPR141C, strain kar3, active compounds read low", "result": 0.986},
      {"measurement": "normalized growth", "setting": "S. cerevisiae deletion strains, locus YPR163C, strain tif3, active compounds read low", "result": 1.02},
      {"measurement": "normalized growth", "setting": "S. cerevisiae deletion strains, locus YPR167C, strain met16, active compounds read low", "result": 0.99},
      {"measurement": "normalized growth", "setting": "S. cerevisiae deletion strains, strain wtn01, active compounds read low", "result": 0.991},
      {"measurement": "normalized growth", "setting": "S. cerevisiae strains, strain wild type, active compounds read low", "result": 0.995}
    ]}
  ]
}
